# Laboratory results: PubChem BioAssay
# Several values for one entry are separate records, joined by “and”; a condition that tells them apart may be missing. Identical values can stand only once. For some of these results: Results with a measured potency or affinity are listed apart. Activity calls are given as the source filed them. Unless noted, no stated cut-off is given here; in the data, active means parasite load remaining mostly below about 12% (no sharp cut-off); inactive means mostly above about 10%.
# Tests used:
# [1] = blockers of polyQ-driven CASP3 activation – cell-based (AID 1583); conditions: polyglutamine-induced caspase-3 activation, cell assay; stronger effect = higher value;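 tested at 10 µM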
# [2] = yeast 75Q aggregation reduction – 75Q-TubU reporter (AID 1593); conditions: Yeast 75Q polyglutamine aggregation reporter
# [3] = restoration of touch response, mutant HTT neurons – whole organism, C. elegans mechanosensory neurons, N-terminal huntingtin (AID 1599); conditions: C. elegans polyQ-huntingtin mechanosensory neurons, stronger effect = higher value
# [4] = blockers of cytochrome c efflux from mitochondria – biochemical, purified mitochondria (AID 1603); conditions: stronger effect = lower value;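 further: mouse liver mitochondria challenged with calcium chloride; signal normalized to the plate average as 100%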
# [5] = polyglutamine aggregate formation blockers (AID 1604); conditions: polyglutamine-induced protein aggregation inhibition assay; stronger effect = higher value; tested at 2.5 µM
# [6] = glutamate transport activators, MN-1 cells, MN-1 cell line (AID 1612); conditions: MN-1 motor neuron cells, stronger effect = higher value;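 further: tested at 1 µM final; 0% = mean of DMSO vehicle wells on each plate; positive means more glutamate uptake than control and negative means less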
# [7] = GFP-Q80 aggregate reduction, neuronal-like cells, cell-based, NGF-treated PC12, GFPQ80 (AID 1614); conditions: PC12 NGF-treated GFP-polyQ80 inclusion reduction;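 further: lower means fewer inclusions and 0 means no inclusions at all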
# [8] = 75Q-TubH aggregate inhibition, S. cerevisiae, yeast (AID 1616); conditions: S. cerevisiae 75Q-TubH polyglutamine aggregation suppression; stronger effect = higher value
# [9] = P. berghei load reduction in hepatocytes – cell-based, HepG2, luciferase luminescence, HepG2 viability, primary screen (AID 624349);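 further: 100% = mean of DMSO negative control wells on the same plate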; conditions: P. berghei liver stage in HepG2, luciferase luminescence, concentration not given here; parasite load remaining: stronger effect = lower value; viability: measured here: HepG2 viability without parasites
# [10] = molecular target: 6-phosphogluconate dehydrogenase, decarboxylating (Homo sapiens) (UniProt P52209); experiment: inhibition of human phosphogluconate dehydrogenase – biochemical, recombinant enzyme, NADPH absorbance, primary screen (AID 1159550;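 active means at least 20% inhibition of 6-phosphogluconate dehydrogenase activity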); conditions: recombinant 6PGD, NADPH absorbance 341 nm; at 10 µM; stronger effect = higher value
# Sequence of 6-phosphogluconate dehydrogenase, decarboxylating (Homo sapiens) (P52209 whole entry, looked up): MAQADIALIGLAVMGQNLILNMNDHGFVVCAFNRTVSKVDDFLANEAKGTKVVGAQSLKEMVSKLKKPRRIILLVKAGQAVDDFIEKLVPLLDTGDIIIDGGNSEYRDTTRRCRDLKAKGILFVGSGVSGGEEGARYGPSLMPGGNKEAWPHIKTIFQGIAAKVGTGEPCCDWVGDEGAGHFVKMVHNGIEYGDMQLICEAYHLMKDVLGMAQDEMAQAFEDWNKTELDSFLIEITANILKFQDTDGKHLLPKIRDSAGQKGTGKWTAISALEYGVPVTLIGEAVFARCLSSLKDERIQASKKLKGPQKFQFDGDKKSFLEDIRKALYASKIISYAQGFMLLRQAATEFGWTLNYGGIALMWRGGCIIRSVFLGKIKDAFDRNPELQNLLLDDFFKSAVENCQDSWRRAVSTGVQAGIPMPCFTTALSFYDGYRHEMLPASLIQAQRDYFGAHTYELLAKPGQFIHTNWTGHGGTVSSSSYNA
# [11] = EMT-state selective cytotoxicity in co-culture – imaging, PC-3E GFP, TEM4-18 mCherry, primary screen (AID 1345086;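 active means compounds killing one labelled cell type while sparing the other, by normalised counts and ratio limits, not self-fluorescent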;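 on all read-outs here: cells exposed to compound for 72 h before imaging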;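 on red/green cell ratio (normalised): normalised mesenchymal count divided by normalised epithelial count so high means epithelial killing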); conditions: PC-3E GFP / TEM4-18 mCherry co-culture, imaging cell counts, at 1 µM; for red/green cell ratio (normalised): actives lie on both sides
# [12] = system: Aerobactin synthetase IucA (Klebsiella pneumoniae hvKP1); experiment: IucA enzyme inhibition, primary screen, biochemical, Spectrum library (AID 1346200; call rule not given here;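 further: 100% = wells without compound and 0% = wells lacking enzyme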); conditions: malachite green pyrophosphate, A620, at 8 µM, stronger effect = lower value
# [13] = viability loss with induced miR-34 in A549 – imaging, A549 dox-inducible miR-34, nuclei and caspase counts, primary screen (AID 1347080;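 active means compounds whose cell count with miR-34 switched on is under 0.7 times the count with it off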); conditions: A549 miR-34 inducible, Hoechst nuclei count, 48 h
# [14] = molecular target: NAD(+) hydrolase SARM1 (Homo sapiens) (UniProt Q6SZW1); experiment: blocking NAD cleavage by SARM1 SAM-TIR – cell lysate, NAD-Glo luminescence (AID 1508614;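 active means compound whose remaining NAD level is above about 45 nM, limit read from the data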); conditions: SAM-TIR HEK293T lysate NADase, at 1 µM, stronger effect = higher value
# Sequence of NAD(+) hydrolase SARM1 (Homo sapiens) (Q6SZW1 whole entry, looked up, the tested form may be a part): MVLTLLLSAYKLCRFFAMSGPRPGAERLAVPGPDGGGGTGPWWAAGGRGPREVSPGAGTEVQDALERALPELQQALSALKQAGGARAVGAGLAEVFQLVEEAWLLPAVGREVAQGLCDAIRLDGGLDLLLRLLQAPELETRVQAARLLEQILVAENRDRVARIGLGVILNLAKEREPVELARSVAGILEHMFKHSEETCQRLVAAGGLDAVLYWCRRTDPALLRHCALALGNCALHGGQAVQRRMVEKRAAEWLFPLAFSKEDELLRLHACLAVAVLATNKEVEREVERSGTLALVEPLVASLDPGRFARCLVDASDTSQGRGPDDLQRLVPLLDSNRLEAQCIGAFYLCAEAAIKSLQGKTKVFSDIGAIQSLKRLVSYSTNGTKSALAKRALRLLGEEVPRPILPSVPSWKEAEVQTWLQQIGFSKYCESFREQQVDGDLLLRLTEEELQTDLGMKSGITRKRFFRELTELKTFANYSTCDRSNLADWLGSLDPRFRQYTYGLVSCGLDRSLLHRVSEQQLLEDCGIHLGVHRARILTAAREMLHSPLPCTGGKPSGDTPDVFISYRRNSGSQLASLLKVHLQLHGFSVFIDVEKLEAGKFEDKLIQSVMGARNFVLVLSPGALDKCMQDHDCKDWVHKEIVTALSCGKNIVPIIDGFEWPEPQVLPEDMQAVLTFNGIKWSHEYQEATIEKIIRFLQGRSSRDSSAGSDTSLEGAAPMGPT
# [15] = molecular target: Mitogen-activated protein kinase 7 (Homo sapiens) (UniProt Q13164); experiment: Gal4-ERK5 driven luciferase induction – cell-based, HTS, primary screen (AID 1508626;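 active means luciferase signal above three times the same-plate solvent-only control wells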;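 further: luciferase driven by Gal4-ERK5 fusion binding five Gal4 sites before minimal TATA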); conditions: HeLa Gal4-ERK5 transactivation, 18 h, at 5 µM, stronger effect = higher value
# Sequence of Mitogen-activated protein kinase 7 (Homo sapiens) (Q13164 whole entry, looked up, the tested form may be a part): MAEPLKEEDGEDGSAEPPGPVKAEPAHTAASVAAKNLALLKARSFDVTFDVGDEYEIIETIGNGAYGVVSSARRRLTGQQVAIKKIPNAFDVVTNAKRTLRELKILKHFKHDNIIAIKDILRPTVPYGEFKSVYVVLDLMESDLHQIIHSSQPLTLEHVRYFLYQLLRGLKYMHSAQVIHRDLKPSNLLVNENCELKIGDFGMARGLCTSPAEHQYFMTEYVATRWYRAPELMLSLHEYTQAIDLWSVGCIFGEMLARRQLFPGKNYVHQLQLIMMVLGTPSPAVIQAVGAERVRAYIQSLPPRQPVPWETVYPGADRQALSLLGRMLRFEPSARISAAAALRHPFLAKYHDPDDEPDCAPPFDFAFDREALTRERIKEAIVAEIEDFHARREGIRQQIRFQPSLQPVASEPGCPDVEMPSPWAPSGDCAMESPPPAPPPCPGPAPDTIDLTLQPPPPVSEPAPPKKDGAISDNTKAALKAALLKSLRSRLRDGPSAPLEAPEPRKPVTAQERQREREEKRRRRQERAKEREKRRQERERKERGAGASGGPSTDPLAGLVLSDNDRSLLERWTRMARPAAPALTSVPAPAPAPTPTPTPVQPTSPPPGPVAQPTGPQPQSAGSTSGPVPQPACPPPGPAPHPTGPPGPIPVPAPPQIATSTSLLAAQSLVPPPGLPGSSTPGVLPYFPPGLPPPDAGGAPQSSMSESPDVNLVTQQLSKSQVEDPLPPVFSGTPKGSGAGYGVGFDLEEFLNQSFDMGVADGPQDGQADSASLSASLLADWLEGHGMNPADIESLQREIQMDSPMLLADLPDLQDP
# [16] = compounds altering viability of human ES cells (AID 493140; call rule not given here;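 further: cells exposed to compounds for four days before counting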); conditions: human embryonic stem cell survival screen; stronger effect = higher value
# [17] = MELAS cybrid and Rieske KO viability enhancers – cell-based, MELAS cybrids, Rieske KO mouse fibroblasts, CellTiter-Glo, primary screen (AID 1508586;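 active means mean z-score across replicates of 1.96 or higher in either the MELAS or the Rieske mutant cell line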;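 further: z relative to plate mean and SD of compound and empty wells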); conditions: low glucose
# [18] = compounds altering circadian rhythm period length – cell-based, LOPAC library, luminescence reporter (AID 2774; call rule not given here;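 further: values are relative to mean of DMSO wells on each plate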); conditions: circadian reporter cells, at 7 µM, actives lie on both sides
# [19] = system: Hepatitis C virus NS3 helicase; experiment: blockers of NS3h binding to ssDNA – biochemical, fluorescence polarization, LOPAC1280 library, primary screen (AID 687035; in the data active means inhibition above about 37%); conditions: Purified HCV NS3 helicase, Cy5-dT15 ssDNA binding fluorescence polarization; stronger effect = higher value; concentration not given here
# [20] = galactose survival enhancers in mitochondrial complex I cybrids – cell-based, galactose medium, ATP luminescence, primary screen (AID 1645843;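 active means z-score of at least 1.8 in each of two replicates, scored against plate mean and spread of sample wells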;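 further: positive z means more ATP and so rescue of galactose-driven cybrid death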); conditions: complex I mutant cybrid cells, 72 h, stronger effect = higher value
# [21] = measured here: epithelial PC-3E GFP cell survival
# [22] = measured here: mesenchymal TEM4-18 mCherry cell survival
# [23] = measured here: relative caspase fold change +Dox/-Dox
# [24] = measured here: total cells with miR-34 induction, stronger effect = lower value
# [25] = measured here: total cells without miR-34 induction
# [26] = stronger effect = lower value, cell number ratio, induced over uninduced
# [27] = MELAS cybrid survival, CellTiter-Glo 48 h, stronger effect = higher value
# [28] = Rieske KO mouse fibroblast survival, CellTiter-Glo 72 h
smiles,measurement,setting,value
C=CCC1(C(C)CCC)C(=O)N=C(S)NC1=O (stereo unspecified),inhibition,[1],1.58%
same,score,[2],1.49
same,rescue above control,[3],6.87
same,cytochrome c release ratio,[4],0.94
same,inhibition of aggregation,[5],42.9%
same,glutamate uptake change,[6],8.72%
same,inclusion score,[7],2
same,aggregation suppression score,[8],1.19
same,parasite load remaining,[9],21.5% (inactive)
same,viability,[9],101%
same,inhibition,[10],2.84% (inactive)
same,red/green cell ratio (normalised),[11],1.3 (inactive)
same,normalised cell number,[11]; [21],0.79
same,normalised cell number,[11]; [22],1.03
same,activity remaining,[12],110% (inactive)
same,fold change,[13]; stronger effect = lower value,0.918 (inactive)
same,fold change,[13]; [23],2.58
same,cell count,[13]; [24],11400
same,cell count,[13]; [25],12400
same,remaining NAD,[14],10 nM (inactive)
same,luciferase signal,[15],84 AU (inactive)
O=C1C(Cl)=C(Cl)C(=O)C(Cl)=C1Cl,inhibition,[10],3.96% (inactive)
same,red/green cell ratio (normalised),[11],1.04 (inactive)
same,normalised cell number,[11]; [21],1
same,normalised cell number,[11]; [22],1.04
same,activity remaining,[12],100% (inactive)
CN(C)[C@@H]1C(=O)C(C(N)=O)=C(O)[C@@]2(O)C(=O)C3=C(O)c4c(O)ccc(Cl)c4[C@@](C)(O)[C@H]3C[C@@H]12,inhibition,[1],15.6%
same,score,[2],0.9
same,rescue above control,[3],0
same,cytochrome c release ratio,[4],0.82
same,inhibition of aggregation,[5],9.52%
same,glutamate uptake change,[6],10.1%
same,inclusion score,[7],0
same,aggregation suppression score,[8],0.363
same,survival,[16],14.3 (inactive)
same,parasite load remaining,[9],104% (inactive) and 84.9% (inactive) and 79.4% (inactive)
same,viability,[9],73.9% and 86% and 80%
same,inhibition,[10],-12.1% (inactive)
same,red/green cell ratio (normalised),[11],0.9 (inactive) and 1.54 (inactive)
same,normalised cell number,[11]; [21],1.16 and 0.93
same,normalised cell number,[11]; [22],1.04 and 1.43
same,activity remaining,[12],117% (inactive)
same,fold change,[13]; [26],0.926 (inactive)
same,fold change,[13]; [23],2.73
same,cell count,[13]; [24],9350
same,cell count,[13]; [25],10100
same,z-score,[17]; [27],-3.64 (inactive)
same,z-score,[17]; [28],-1.98
same,remaining NAD,[14],10 nM (inactive)
same,luciferase signal,[15],60 AU (inactive)
CC1=C(O)C(=O)C=C2C1=CC=C1[C@@]2(C)CC[C@@]2(C)[C@@H]3C[C@](C)(C(=O)O)CC[C@]3(C)CC[C@]12C,inhibition,[10],-29.5% (inactive)
same,red/green cell ratio (normalised),[11],0.62 (inactive)
same,normalised cell number,[11]; [21],0.09
same,normalised cell number,[11]; [22],0.05
same,activity remaining,[12],122% (inactive)
same,fold change,[13]; stronger effect = lower value,0.911 (inactive)
same,fold change,[13]; [23],1.02
same,cell count,[13]; [24],948
same,cell count,[13]; [25],1040
same,luciferase signal,[15],360 AU (inactive)
S=C=NCc1ccccc1,parasite load remaining,[9],45.7% (inactive)
same,viability,[9],72.2%
same,inhibition,[10],-1.63% (inactive)
same,red/green cell ratio (normalised),[11],0.83 (inactive)
same,normalised cell number,[11]; [21],1.15
same,normalised cell number,[11]; [22],0.95
same,activity remaining,[12],83.8% (inactive)
same,remaining NAD,[14],10 nM (inactive)
same,luciferase signal,[15],168 AU (active)
ClC1C(Cl)C(Cl)C(Cl)C(Cl)C1Cl (stereo unspecified),inhibition,[1],25.7%
same,score,[2],0.3
same,rescue above control,[3],-3.21
same,cytochrome c release ratio,[4],1.15
same,inhibition of aggregation,[5],69.4%
same,glutamate uptake change,[6],1.02%
same,aggregation suppression score,[8],-0.101
same,parasite load remaining,[9],60.1% (inactive)
same,viability,[9],93.4%
same,inhibition,[10],7.58% (inactive)
same,red/green cell ratio (normalised),[11],1.19 (inactive)
same,normalised cell number,[11]; [21],1.23
same,normalised cell number,[11]; [22],1.47
same,activity remaining,[12],113% (inactive)
same,fold change,[13]; stronger effect = lower value,0.871 (inactive)
same,fold change,[13]; [23],1.71
same,cell count,[13]; [24],10400
same,cell count,[13]; [25],11900
same,remaining NAD,[14],10 nM (inactive)
same,luciferase signal,[15],192 AU (inactive)
CCCCCCCCCCCCCCCC[n+]1ccccc1,inhibition,[1],55.6%
same,score,[2],-0.08
same,rescue above control,[3],0
same,cytochrome c release ratio,[4],3.74
same,inhibition of aggregation,[5],52.2%
same,glutamate uptake change,[6],-18.1%
same,aggregation suppression score,[8],-0.00459
same,parasite load remaining,[9],-0.13% (inactive) and -0.08% (inactive)
same,viability,[9],14.3% and 4.9%
same,inhibition,[10],10.7% (inactive)
same,red/green cell ratio (normalised),[11],0.76 (inactive)
same,normalised cell number,[11]; [21],0.52
same,normalised cell number,[11]; [22],0.4
same,activity remaining,[12],111% (inactive)
same,fold change,[13]; stronger effect = lower value,0.867 (inactive) and 0.767 (inactive)
same,fold change,[13]; [23],1.06 and 4.42
same,cell count,[13]; [24],1850 and 1610
same,cell count,[13]; [25],2130 and 2090
same,z-score,[17]; [27],-0.367 (inactive)
same,z-score,[17]; [28],-0.303
same,remaining NAD,[14],10 nM (inactive)
same,luciferase signal,[15],96 AU (inactive)
NCCc1c[nH]c2ccccc12,inhibition,[1],21.6%
same,score,[2],1.14
same,rescue above control,[3],-4.06
same,cytochrome c release ratio,[4],0.68
same,inhibition of aggregation,[5],21.6%
same,glutamate uptake change,[6],6.97%
same,inclusion score,[7],2
same,aggregation suppression score,[8],1.32
same,period change,[18],0.085 h (inactive)
same,parasite load remaining,[9],148% (inactive)
same,viability,[9],88.3%
same,inhibition,[19],0% (inactive)
same,inhibition,[10],-12.7% (inactive)
same,red/green cell ratio (normalised),[11],1.06 (inactive)
same,normalised cell number,[11]; [21],0.86
same,normalised cell number,[11]; [22],0.92
same,activity remaining,[12],113% (inactive)
same,fold change,[13]; stronger effect = lower value,1.02 (inactive)
same,fold change,[13]; [23],1.42
same,cell count,[13]; [24],9290
same,cell count,[13]; [25],9110
same,luciferase signal,[15],44 AU (inactive)
same,z-score,[20],0.19 (inactive)
NC(N)=NOCC[C@H](N)C(=O)O,inhibition,[1],10.5%
same,score,[2],1.23
same,rescue above control,[3],-6.04
same,cytochrome c release ratio,[4],1.27
same,inhibition of aggregation,[5],85.9%
same,glutamate uptake change,[6],11.4%
same,inclusion score,[7],2
same,aggregation suppression score,[8],1.39
same,period change,[18],-0.04 h (inactive)
same,parasite load remaining,[9],114% (inactive) and 105% (inactive)
same,viability,[9],112% and 68.7%
same,inhibition,[19],2% (inactive)
same,inhibition,[10],12.8% (inactive)
same,red/green cell ratio (normalised),[11],1.04 (inactive)
same,normalised cell number,[11]; [21],0.91
same,normalised cell number,[11]; [22],0.95
same,activity remaining,[12],113% (inactive)
same,fold change,[13]; stronger effect = lower value,1.01 (inactive)
same,fold change,[13]; [26],0.827 (inactive)
same,fold change,[13]; [23],1.39 and 1.69
same,cell count,[13]; [24],9120 and 8920
same,cell count,[13]; [25],8990 and 10800
same,luciferase signal,[15],84 AU (inactive)
same,z-score,[20],0.085 (inactive)
C[C@H](N)[C@H](O)c1ccc(O)c(O)c1,inhibition,[1],6.31%
same,score,[2],1.43
same,rescue above control,[3],4.59
same,cytochrome c release ratio,[4],0.9
same,inhibition of aggregation,[5],7.58%
same,glutamate uptake change,[6],12.7%
same,inclusion score,[7],2
same,aggregation suppression score,[8],1.14
same,parasite load remaining,[9],61.3% (inactive) and 64.5% (inactive) and 57.8% (inactive)
same,viability,[9],93.6% and 73.6% and 105%
same,inhibition,[10],-1.74% (inactive)
same,red/green cell ratio (normalised),[11],1.17 (inactive)
same,normalised cell number,[11]; [21],1.01
same,normalised cell number,[11]; [22],1.18
same,activity remaining,[12],102% (inactive)
same,fold change,[13]; stronger effect = lower value,0.912 (inactive) and 0.869 (inactive)
same,fold change,[13]; [23],1.02 and 0.57
same,cell count,[13]; [24],9300 and 11200
same,cell count,[13]; [25],10200 and 12900
same,z-score,[17]; [27],-0.729 (inactive)
same,z-score,[17]; [28],-1.14
same,remaining NAD,[14],10 nM (inactive)
same,luciferase signal,[15],16 AU (inactive)
